In PubChem BioAssay (NCATS):
Results filed as inconclusive are left out. The source made the active and inactive calls. Calls come from the whole dose curve; as a rule, active = well fitted inhibition curve with a large enough effect; inconclusive = small, poorly fitted or top-dose-only effect; inactive = flat fitted curve, though single readings scatter.

Target: Calcium and integrin-binding protein 1 (Homo sapiens) (UniProt Q99828)
Test: Primary qHTS for Identification of Calcium Integrin Binding Protein 1 (CIB1) Competitor (AID 1508620);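 note: GST tagged CIB1 binding a fluorescein labelled alphaIIb integrin peptide tracer; top concentration of the series differs between compounds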
Settings: CIB1-GST / FITC-alphaIIb peptide fluorescence polarization; series mostly up to 57.7 µM; activity change, negative = inhibition: at the top concentration
Text: Assay Provider: Ulhas P. Naik, PhD Sidney Kimmel Medical College Thomas Jefferson University, Philadelphia, PA Primary function of platelets is to maintain hemostasis. At the site of vascular injury, platelets adhere to adhesive proteins such as collagen and von Willebrand factor. Adherent platelets are activated and generate soluble platelet agonists such as thrombin, ADP and thromboxane A2. Following exposure of circulating platelets to these agonists, results in platelet shape change, granule secretion and activation of platelet integrin alphaIIb-beta3. Ligand binding to activated integrin alphaIIb-beta3 triggers outside-in signaling, leading to platelet aggregation, stabilization of platelet plug, and clot retraction. Upon atherosclerotic plaque rupture also causes platelet plug formation, which underlies a number of cardiovascular diseases such as myocardial infraction and stroke. A number of anti-platelet drugs such as aspirin, clopidogrel, prasugrel, vorapaxar, and eptifibatide are currently available to prevent the thrombotic complications. However, these anti-platelet agents have several limitations including inherent variability in individual responses, developing resistance, and serious bleeding side effects. For these reasons they are not suitable for long-term protection. Based on the experiences with current anti-platelet drugs, it appears that the most useful therapeutic approach is to intersect the secondary responses such as integrin outside-in signaling or recruitment of platelets by TxA2 and secreted ADP. Compounds, which can largely preserve the primary hemostatic function of platelets but inhibit secondary response will be most desired therapeutic agents for treatment of cardiovascular disease. CIB1 is a calcium integrin binding protein, which specifically interact with the alphaIIb subunit of integrin alphaIIb-beta3. Binding of CIB1 to alphaIIb regulates the outside-in signaling in platelets, which is needed for thrombus stabilization and thrombus growth. […] Therefore, we propose that discovery of a small molecule that can prevent the association of CIB1 and alphaIIb-beta3 will be a potential anti-platelet agent that can block the thrombus formation without undue effect on hemostasis. Reference: [1] Naik MU, Nigam A, Manrai P, et al. CIB1 deficiency results in impaired thrombosis: the potential role of CIB1 in outside-in signaling through integrin alpha IIb beta 3. J Thromb Haemost.
PROTOCOL TABLES SEQUENCE No. (1, 2, 3, etc.); […] (e.g., Cells, Incubation, Reagent, etc.); VALUE and DESCRIPTION. 1; Reagent; 3 uL; Protein or buffer (4/3x) 2; Compound; 46 nL; Control inhibitor / compound library 3; Time; 15 min; Room temperature incubation 4; Reagent; 1 uL; Fluorescent labeled peptide (4x) 5; Time; 1000 rpm; Centrifuge 6; Time; 15 min; Room temperature incubation 7; Detection; Ex 480/ Em 540; ViewLux Fluorescence Read NOTES (numbers refer to sequence above) 1; Protein Mixture: C1B1-GST (final concentrations of 1 uM). […] 3; Room temperature incubation. 4; Fluorescent Labeled Peptide: FITC-aIIb (final concentration of 100 nM). Sequence of alphaIIb peptide: Acetyl-[…]-FITC (purity is 95.83%). 5; Centrifuge 1000 rpm (164 g) for 15 seconds. 6; Room temperature incubation. 7; ViewLux Fluorescent Polization Read: excitation = 480(20) / emission = 540(25) S and P; FITC Dichroic mirror.
% is set by controls: 0 for no effect and ±100 for the full control effect.

Calcium and integrin-binding protein 1 (Homo sapiens), sequence (Q99828 whole entry, looked up): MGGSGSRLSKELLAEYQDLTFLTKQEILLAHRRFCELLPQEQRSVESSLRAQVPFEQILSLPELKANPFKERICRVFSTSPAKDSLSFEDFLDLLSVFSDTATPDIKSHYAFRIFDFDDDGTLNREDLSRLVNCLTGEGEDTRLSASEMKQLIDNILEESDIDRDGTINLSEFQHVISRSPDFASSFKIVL

Compound | activity change, negative = inhibition | Potency
C[C@@H]1C(=O)O[C@H]2CC34[C@H]5C[C@@H](C(C)(C)C)C36[C@H](OC(=O)[C@@H]6O)O[C@@]4(C(=O)O5)[C@]21O (stereo not given in full) | -5.15% (inactive) | 
C[N+](C)([O-])CCNc1ccc(NCC[N+](C)(C)[O-])c2c1C(=O)c1c(O)ccc(O)c1C2=O | -5.38% (inactive) | 
C[C@@H](Cc1cc2c(c(C(N)=O)c1)N(CCCO)CC2)NCCOc1ccccc1OCC(F)(F)F | -6.93% [at 114 µM] (inactive) | 
COC1=C2C[C@@H](C)C[C@H](OC)[C@@H](O)[C@@H](C)C=C(C)[C@H](OC(N)=O)[C@@H](OC)C=CC=C(C)C(=O)NC(=CC1=O)C2=O | -9.31% (inactive) | 
Nc1nc(N)c2nc(-c3cccc(O)c3)c(-c3cccc(O)c3)nc2n1 | 1.91% (inactive) | 
Cc1cnc(Nc2ccc(CN3CCOCC3)cc2)nc1Nc1cccc(S(=O)(=O)NC(C)(C)C)c1 |  | inactive
COc1cc(OC)c(NC(=O)Nc2cc(C)on2)cc1Cl | -3.3% (inactive) | 
O=c1[nH]c(=O)n([C@H]2C[C@@H](O)[C@@H](CO)O2)cc1F | -1.71% (inactive) | 
C[C@@H](Oc1ccc2[nH]nc(C=Cc3cnn(CCO)c3)c2c1)c1c(Cl)cncc1Cl | -0.265% (inactive) | 
CC(C)(O)Cn1c(NC(=O)c2ccc(-c3cn[nH]c3)s2)nc2cc(CN3CCOCC3)ccc21 | -18% (inactive) | 
CC(C)N1[N]C(=C2C=c3cc(O)ccc3=N2)c2c(N)ncnc21 | -6.46% (inactive) | 
CCN1CCN(C(=O)N[C@H](C(=O)N[C@@H]2C(=O)N3C(C(=O)O)=C(CSc4nnnn4C)CS[C@@H]23)c2ccc(O)cc2)C(=O)C1=O | -3.53% [at 12.4 µM] (inactive) | 
NS(=O)(=O)OC[C@@H]1C[C@@H](n2ccc3c(N[C@H]4CCc5ccccc54)ncnc32)C[C@H]1O | 1.59% (inactive) | 
CCCCCCCCCCCC(CC1OC(=O)C1CCCCCC)OC(=O)C(CC(C)C)NC=O (stereo not given) | -3.21% (inactive) | 
Cc1onc(-c2ccccc2)c1C(=O)N[C@@H]1C(=O)N2[C@@H](C(=O)O)C(C)(C)S[C@@H]12 | -2.37% (inactive) | 
Cn1cc(C=CC(=O)c2cccc(F)c2)cc1C=CC(=O)NO | 88.1% (inactive) | 
C[C@H](NC(=O)C(C#N)=Cc1cccc(Br)n1)c1ccccc1 | -5.95% (inactive) | 
COc1cc(C=CC(=O)CC(=O)C=Cc2ccc(O)c(OC)c2)ccc1O | 35.7% [at 114 µM] (inactive) | 
COC(=O)[C@@H]1CC2=CC(=O)CC[C@]2(C)[C@@]23O[C@@H]2C[C@@]2(C)[C@H](CC[C@@]24CCC(=O)O4)[C@@H]13 | 3.49% (inactive) | 
COc1cc(C[C@@H](CO)[C@H](CO)Cc2ccc(O)c(OC)c2)ccc1O | -1.7% (inactive) | 

Compound | activity change, negative = inhibition | Potency
CCCNS(=O)(=O)Nc1ncnc(OCCOc2ncc(Br)cn2)c1-c1ccc(Br)cc1 | -7.8% (inactive) | 
Cn1cnc(=N)c2[nH]cnc21 | 2.19% (inactive) | 
Nc1ccc(C(=O)Nc2cccc(-c3nc(N4CCOCC4)c4oc5ncccc5c4n3)c2)cn1 |  | inactive
c1cc(N[C@@H]2CCNC2)nc(-c2cnc3ccc(-c4cn[nH]c4)cn23)c1 | -11.9% [at 114 µM] (inactive) | 
CCOC(=O)[C@@H](N)Cc1ccc(-c2cc(O[C@H](c3ccc(Cl)cc3-n3ccc(C)n3)C(F)(F)F)nc(N)n2)cc1 |  | inactive
Cc1cnc(Nc2ccc(N3CCN(C)CC3)cc2)nc1Nc1cccc(S(=O)(=O)NC(C)(C)C)c1 | -7.43% (inactive) | 
O=C(Nc1cc2cc[nH]c2cn1)c1ccccc1 |  | inactive
COc1cc(CCc2cc(NC(=O)c3ccc(N4C[C@@H](C)N[C@@H](C)C4)cc3)n[nH]2)cc(OC)c1 |  | inactive
CC(C=CC1=C(C)CCCC1(C)C)=CC=CC(C)=CC(=O)Nc1ccc(O)cc1 | -4.41% [at 114 µM] (inactive) | 
COc1cc(OC)cc(-c2ccc3ncc4ccc(=O)n(-c5ccc(N6CCNCC6)c(C(F)(F)F)c5)c4c3c2)c1 | -0.972% (inactive) | 
CCCCCCCCc1ccc(CCC(N)(CO)CO)cc1 | -2.51% (inactive) | 
CN1CCc2c(c3ccccc3n2Cc2ccc(C(=O)NO)cc2)C1 |  | inactive
C[C@]12C=CC(=O)N[C@@H]1CC[C@H]1[C@H]3CC[C@@H](C(=O)Nc4cc(C(F)(F)F)ccc4C(F)(F)F)[C@@]3(C)CC[C@@H]12 | -8.57% (inactive) | 
COc1ccc2c(c1OC)C(=O)OC2[C@H]1c2c(cc3c(c2OC)OCO3)CCN1C (stereo not given in full) | 2.7% (inactive) | 
N#CNC(=NCCCCCCOc1ccc(Cl)cc1)Nc1ccncc1 | 1.9% (inactive) | 
CC(C)(C)[C@H](NC(=O)c1ccc(N)c(Cl)c1)C(=O)N1CCC[C@@H]1C(=O)N[C@H](C#N)CC(=O)O | -8.66% [at 6.45 µM] (inactive) | 
O=C1NC(=O)C(=Cc2ccc3nccc(-c4ccncc4)c3c2)S1 | -6.25% (inactive) | 
CC1(C)O[C@@H]2C[C@H]3[C@@H]4CCC5=CC(=O)C=C[C@]5(C)[C@@H]4[C@@H](O)C[C@]3(C)[C@]2(C(=O)CO)O1 | 2.53% [at 114 µM] (inactive) | 
CCNC(=O)Nc1ccc(-c2nc3c(c(N4CCOC[C@H]4C)n2)CCN(C2COC2)C3)cc1 | -4.08% (inactive) | 
CC(C)[C@H](CO)Nc1nc(Nc2cccc(Cl)c2)c2ncn(C(C)C)c2n1 | -0.34% (inactive) | 
